Laboratory results published in PubChem BioAssay (Tox21).
Records with an inconclusive call do not appear. Calls of active or inactive are those of the source. Calls follow the shape of the dose curve; as a rule, active = well fitted cell-killing curve with a large enough effect in the repeat runs; inconclusive = weak or mixed curves, or effect the other way; inactive = no such curve, though single readings can be large or run the other way.

Test: qHTS assay to identify small molecule antagonists of the glucocorticoid receptor (GR) signaling pathway - cell viability counter screen (AID 720693); also: nearly all actives have a fitted effect of over 55% in size
Details: GR-bla HeLa viability, CellTiter-Glo luminescence, 18 h, with 5 nM dexamethasone present; series mostly up to 58.5 µM; viability change, negative = cytotoxic: at the top concentration
Description: National Center for Advancing Translational Sciences [NCATS]
NIH Chemical Genomics Center [NCGC]
U.S. Environmental Protection Agency [EPA]
National Institutes of Environmental Health Sciences [NIEHS]
National Toxicology Program [NTP]
U.S. Food and Drug Administration [FDA]
The Glucocorticoid receptor (GR) is one of the members of the nuclear receptor family of ligand-dependent transcription factors. GR plays a critical role in carbohydrate, protein and lipid metabolisms and programmed cell death. CellSensor GR-bla HeLa cell line (Invitrogen) contains a beta-lactamase reporter gene under the control of the glucocorticoid response element stably integrated into HeLa cells, a cervical cancer cell line that expresses glucocorticoid receptor. The activation of the reporter gene under culture conditions can be detected by fluorescence intensity. This cell line has been used to screen the Tox21 10K compound library and to identify the compounds that inhibit the GR signaling. The cytotoxicity of the Tox21 compound library against the GR-bla HeLa cell line was tested in parallel by measuring the cell viability using CellTiter-Glo assay in the same wells.
Tox21 Assay Protocol Summary:
The GR-bla HeLa cells were dispensed at 1500 cells/5 ul/well in 1536-well black wall/clear bottom plates using a Multidrop Combi (ThermoFisher Scientific, Waltham, MA) dispenser. After the assay plates were incubated at a 37 C/5% CO2 incubator for 4 hours, 23 nL of compounds dissolved in DMSO, positive controls or DMSO only was transferred to the assay plate by a pintool station (Kalypsys, San Diego, CA), followed by addition of 1 uL of dexamethasone (5 nM, final concentration in the well). The plates were incubated at 37 C for 18 hours. After 1 uL of LiveBLAzerTM B/G FRET substrate was added using a Flying Reagent Dispenser (Aurora Discovery, San Diego, CA), the plates were incubated at room temperature (RT) for 2 hours, and fluorescence intensity was measured by an Envision plate reader (PerkinElmer, Shelton, CT). After measurement of bla assay, 3 ul CellTiter-Glo (Promega, Madison, WI) was added to measure the cytotoxicity and the plates were then incubated at RT for 30 min. The luminescence was measured using a ViewLux (Perkin Elmer) plate reader.
% is scaled to controls: 0 for no effect and ±100 for the full control effect; potency is read from the fitted curve at half-maximal effect.

Compound | viability change, negative = cytotoxic | Potency
O.O.O.O=C([O-])[C@H]([O-])[C@@H]([O-])C(=O)[O-].O=C([O-])[C@H]([O-])[C@@H]([O-])C(=O)[O-].[K+].[K+].[Sb+3].[Sb+3] | -11.3% [at 78.9 µM] (inactive) | 
COC(=O)c1cc(Oc2ccc(Cl)cc2Cl)ccc1[N+](=O)[O-] | 5.34% (inactive) | 
CCNS(=O)(=O)C(F)(F)C(F)(F)C(F)(F)C(F)(F)C(F)(F)C(F)(F)C(F)(F)C(F)(F)F | -4.97% (inactive) | 
CCCCC(CC)COC(=O)OOC(C)(C)C (stereo not given) | 14.2% (inactive) | 
Brc1ccc(Oc2ccc(Br)cc2Br)c(Br)c1 | -7.28% (inactive) | 
CN1C(=O)[C@@H](NC(=O)c2cc3ccccc3[nH]2)N=C(c2ccccc2)c2ccccc21 | -2.88% (inactive) | 
C[C@]12C/C(=C/O)C(=O)C[C@@H]1CC[C@@H]1[C@@H]2CC[C@@]2(C)[C@H]1CC[C@]2(C)O |  | 49.4 µM (active)
CNC(=O)Oc1cc(C)cc(C(C)C)c1 | -11.6% (inactive) | 
Cc1ccccc1OP(=O)(Oc1ccccc1C)Oc1ccccc1C | -18.7% [at 78.9 µM] (inactive) | 
O=C1C[C@@H]2OCC=C3CN4CC[C@]56c7ccccc7N1[C@H]5[C@H]2[C@H]3C[C@H]46 |  | inactive
CC(C)c1c(CN(C)C(C)Cc2ccccc2)n(C)n(-c2ccccc2)c1=O (stereo not given) | 9.2% [at 27 µM] (inactive) | 
Oc1cc(Cl)c(Cl)c(Cl)c1Cl |  | 21.4 µM (active)
CCCCON=O | -1.27% [at 78.9 µM] (inactive) | 
CC(=O)[O][Sn]([c]1ccccc1)([c]1ccccc1)[c]1ccccc1 |  | 0.871 µM (active)
CCN(CC)C(=O)N[C@@H]1C=C2c3cccc4[nH]cc(c34)C[C@@H]2N(C)C1 | -7.29% (inactive) | 
COc1cnc(OC)n2nc(NS(=O)(=O)c3c(OCC(F)F)cccc3C(F)(F)F)nc12 | -7.78% (inactive) | 
O=[N+]([O-])c1ccccc1-c1ccccc1 | -0.663% (inactive) | 
O=S(=O)(O)F | -0.0992% [at 78.9 µM] (inactive) | 
COP(=S)(OC)Oc1ccc([N+](=O)[O-])c(C)c1 | -6.33% (inactive) | 
CSC(C)(C)/C=N/O | -9.62% (inactive) | 

Compound | viability change, negative = cytotoxic | Potency
COCCC#N | 10.3% (inactive) | 
O=NN(CCO)CCO | -3.27% (inactive) | 
CC(Cc1ccc(OCC(=O)O)cc1)NCC(O)c1csc(C(F)(F)F)n1 (stereo not given) | 4.62% (inactive) | 
COc1ccc(Cc2nccc3cc(OC)c(OC)cc23)cc1OC | -25% [at 27 µM] (inactive) | 
CC(Cc1ccc(O)cc1)NCC(O)c1cc(O)cc(O)c1 (stereo not given) | 20.1% (inactive) | 
CCc1cccc(C)c1N(C(=O)CCl)[C@@H](C)COC | 10.1% (inactive) | 
[F][Sn]([c]1ccccc1)([c]1ccccc1)[c]1ccccc1 |  | 0.977 µM (active)
CCOC(=O)CCN(SN(C)C(=O)Oc1cccc2c1OC(C)(C)C2)C(C)C | 9.8% (inactive) | 
BrCCCBr | -9.25% [at 78.9 µM] (inactive) | 
COP(=S)(NC(C)C)Oc1ccc(C)cc1[N+](=O)[O-] (stereo not given) | 0.273% (inactive) | 
CC(C)N(C(=O)SC/C(Cl)=C/Cl)C(C)C | -2.62% [at 78.9 µM] (inactive) | 
CCN(CC)C(=S)S |  | inactive
C=CCOC(=O)c1ccccc1N | -0.953% [at 78.9 µM] (inactive) | 
CSC1=N[C@@](C)(c2ccccc2)C(=O)N1Nc1ccccc1 | -24.5% (inactive) | 
[C-]1=CC=CC1.[Cl][Zr+2][Cl].c1cc[cH-]c1 | 3% [at 78.9 µM] (inactive) | 
Nc1ccccc1-c1ccccc1 | -3.37% (inactive) | 
CC(=O)C(Cl)C(=O)N(C)C (stereo not given) | 0.558% (inactive) | 
CC(C)=CCN1CC[C@@]2(C)c3cc(O)ccc3C[C@@H]1[C@@H]2C | -8.93% (inactive) | 
CCC(C)c1cccc(C(C)CC)c1O (stereo not given) | -10.2% (inactive) | 
CC(C)Br | -8.84% (inactive) | 
